Article PMC5540273 (PLoS ONE, 2017)

Key:
Settings in all cases: concentration: 1 μM, replicates: in singlicate; n = 1
[1] = test system: PIK3CD
[2] = test system: PIK3CG
[3] = test system: T1, PIK4CB
T1 construct: gene PI4KB

[4] = test system: PIKFYVE
[5] = test system: PIM1
[6] = test system: PIM2
[7] = test system: PIM3
[8] = test system: PIP5K1A
[9] = test system: PIP5K1C
[10] = test system: PIP5K2B
[11] = test system: T2, PIP5K2C
T2 construct: gene PIP4K2C

[12] = test system: T3, PKAC-alpha
T3 construct: gene PRKACA

[13] = test system: T4, PKAC-beta
T4 construct: gene PRKACB

[14] = test system: PKMYT1
[15] = test system: PKN1
[16] = test system: PKN2
[17] = test system: PLK1
[18] = test system: PLK2
[19] = test system: PLK3
[20] = test system: PLK4
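Also: KINOMEscan kinase panel screen.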

SMILES | %Inh [1] [%] | %Inh [2] [%] | %Inh [3] [%] | %Inh [4] [%] | %Inh [5] [%] | %Inh [6] [%] | %Inh [7] [%] | %Inh [8] [%] | %Inh [9] [%] | %Inh [10] [%] | %Inh [11] [%] | %Inh [12] [%] | %Inh [13] [%] | %Inh [14] [%] | %Inh [15] [%] | %Inh [16] [%] | %Inh [17] [%] | %Inh [18] [%] | %Inh [19] [%] | %Inh [20] [%]
CC(C)(C)OC(=O)NC1CCCN(c2cc(-c3ccc4c(N)n[nH]c4c3)nc(N)n2)C1 (stereo not shown) [GSK2286096] | 0 | 19 | 1 | 0 | 9 | 0 | 5 | 0 | 7 | 19 | 0 | 0 | 0 | 0 | 0 | 0 | 16 | 0 | 0 | 10
CNc1nccc(-c2c(-c3ccc(F)cc3)ncn2CCCN2CCOCC2)n1 [SB-222516] | 0 | 0 | 20 | 0 | 0 | 0 | 81 | 6 | 17 | 0 | 0 | 1 | 19 | 0 | 0 | 36 | 41 | 14 | 0 | 0
Nc1nc(-c2ccc3c(N)n[nH]c3c2)cc(N2CCCCC2)n1 [GSK2228768] | 0 | 0 | 0 | 0 | 0 | 0 | 0 | 0 | 31 | 4 | 0 | 56 | 0 | 13 | 18 | 0 | 0 | 0 | 0 | 0
FC(F)(F)c1cc(Nc2nccc(-c3c(-c4ccc(Cl)cc4)nn4ncccc34)n2)ccc1Cl [GW829351] | 0 | 0 | 0 | 16 | 0 | 0 | 0 | 10 | 0 | 0 | 0 | 0 | 0 | 0 | 0 | 0 | 0 | 0 | 3 | 7
Cc1cc(N2CCC(NS(=O)(=O)c3ccc(F)cc3)CC2)nc(Nc2cccc(C#N)c2)n1.O=C(O)C(F)(F)F [GSK1653537] | 0 | 15 | 10 | 0 | 25 | 9 | 0 | 0 | 0 | 6 | 4 | 3 | 0 | 0 | 23 | 0 | 5 | 0 | 0 | 0
C[C@@H]1CCN(C(=O)CO)C[C@@H]1N(C)c1ncnc2[nH]ccc12 | 5 | 0 | 0 | 48 | 0 | 0 | 0 | 16 | 0 | 0 | 0 | 0 | 93.7 | 100 | 20 | 21 | 0 | 0 | 12 | 3
OCCOCCn1ccc2ncnc(Nc3ccc(Oc4cccc(Cl)c4)c(Cl)c3)c21 | 0 | 0 | 0 | 25 | 2 | 0 | 5 | 0 | 34 | 0 | 30 | 0 | 0 | 0 | 13 | 0 | 0 | 0 | 0 | 0
Nc1nc(-c2ccc3c(N)n[nH]c3c2)cc(N2CCC[C@@H](C(=O)Nc3ccccc3)C2)n1.O=C(O)C(F)(F)F.O=C(O)C(F)(F)F [GSK2288359] | 31 | 13 | 6 | 4 | 20 | 0 | 5 | 0 | 30 | 8 | 31 | 14 | 22 | 0 | 17 | 0 | 3 | 0 | 3 | 16
Nc1nc(-c2cccnc2)c(-c2ccnc3ccccc23)s1 [GW684083] | 0 | 0 | 0 | 12 | 0 | 0 | 0 | 25 | 58 | 0 | 51 | 0 | 0 | 0 | 0 | 0 | 0 | 0 | 0 | 0
CCC(CC)(CC)n1cnc2c(N)ncnc21 [SKF-97620] | 22 | 5 | 40 | 33 | 0 | 6 | 5 | 30 | 9 | 0 | 0 | 11 | 14 | 2 | 0 | 0 | 45 | 32 | 21 | 7
O=C(Nc1n[nH]c2nc(-c3ccco3)c(Br)cc12)c1ccc(CN2CCCC2)cc1.O=C(O)[C@H](O)[C@@H](O)C(=O)O [SB-742352] | 0 | 5 | 40 | 0 | 0 | 0 | 0 | 0 | 0 | 0 | 0 | 0 | 0 | 0 | 0 | 21 | 0 | 0 | 0 | 3
